Hits are enriched below; roughly 0.79% of the tested compounds scored in any of these assays.
phage Ecoli inh: E. coli growth loss with phage present | growth absorbance | inhibition, % at 11.9 µM | 360,000 compounds, 0.26% hits; in the data active = inhibition above about 11%
E coli growth-1: inhibitors of Escherichia coli growth; OD600, 23 h; active compounds read low; OD600 absorbance (test concentration not listed); 330,000 compounds, 0.21% hits;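 active = OD600 absorbance below the run mean of sample wells minus 3.6 SD, in any replicate, cut at about 0.56 in these data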
Tat export inh: inhibitors of E. coli Tat protein transport; inhibition, % at 10 µM; E. coli MC4100 TorA-mCherry Tat export, fluorescence; AID 488895; 340,000 compounds, 0.036% hits;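 active = mean replicate inhibition at least 50% and at least half of replicates individually reaching 50%; inconclusive = only one of the two criteria met; inactive = neither criterion met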;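 also: exported cargo escapes ClpAP degradation while cytoplasmic cargo is degraded and loses fluorescence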
AI-2 QS modul: modulates the Vibrio harveyi AI-2 quorum sensing system | Vibrio harveyi JMH597 AI-2 luminescence/OD600 ratio, 9 h; active compounds read low; strain lacks LuxN and CqsS sensors; 0 = neutral-control median | 300,000 compounds, 0.4% hits | activity change, % at 7.5 µM; in the data active = activity change below about -75%, passing the limit was not always enough; inconclusive = no clear call, values can overlap the other calls;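 also: luminescence divided by OD600 gain over 9 h not by final OD600 alone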
E coli growth-2: reduces bacterial viability in AddAB counter-screen | E. coli V3065 growth, OD600 absorbance, 18 h | inhibition, % at 11.9 µM | 330,000 compounds, 0.27% hits;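 active = inhibition above the campaign's mean inhibition across all tested compounds plus 3 SD, cut at about 9.9% in these data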;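 also: uninfected addAB+ strain grown without phage in ampicillin broth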
AddAB inh: less growth of phage-infected E. coli with AddAB. E. coli expressing H. pylori AddAB, absorbance growth. inhibition, % at 11.9 µM. 330,000 compounds, 0.29% hits. AID 435030; in the data active = inhibition above about 12%
JMH597 growth rt: retest: blocks Vibrio harveyi JMH597 growth. shares compounds with AI-2 QS modul. OD600 absorbance, 9 h; lacks LuxN and CqsS sensors. growth inhibition, % at 7.5 µM. 750 compounds, 1% hits. AID 2726;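 active = every replicate shows growth inhibition above 50%; inconclusive = at least half, but not all, replicates pass that cutoff; inactive = fewer than half of replicates pass it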
BB721 const-QS lum: retest counter-screen: BB721 constitutive quorum sensing luminescence decrease. Vibrio harveyi BB721 luminescence, 9 h. 750 compounds, 95% hits. shares compounds with AI-2 QS modul. inhibition, % at 7.5 µM;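 active = inhibition above about 80% in every replicate, not just on average, limit read from the data; inconclusive = at least half of replicates past the limit, but not all; inactive = fewer than half of replicates past the limit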
BB721 growth: retest Vibrio harveyi BB721 growth inhibition. shares compounds with AI-2 QS modul. 750 compounds, 3% hits. AID 2728. OD600 absorbance, 9 h. growth inhibition, % at 7.5 µM;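 active = every replicate shows growth inhibition above 50%; inconclusive = at least half but not all replicates above 50% inhibition; inactive = under half of replicates above 50% inhibition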
JMH597 AI-2 mod: Vibrio harveyi AI-2 signaling luminescence modulation – JMH597 strain, confirmation. Vibrio harveyi JMH597 AI-2 quorum sensing luminescence, 9 h; luxN and CqsS knockout, AI-2 only. shares compounds with AI-2 QS modul. 750 compounds, 97% hits. inhibition, % at 7.5 µM;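 active = every replicate shows more than 75% inhibition of signal versus neutral control wells; inconclusive = half to three quarters of replicates exceed 75% inhibition; inactive = fewer than half of replicates exceed 75% inhibition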
AddAB conf: confirmation screen: growth loss of phage-infected E. coli expressing H. pylori AddAB | shares compounds with AddAB inh | E. coli V3065 expressing H. pylori AddAB, T4 phage, OD; T4 phage with gene 2 nonsense mutations | inhibition, % at 11.9 µM | 880 compounds, 64% hits;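 active = mean inhibition above a set limit taken from the earlier primary screen, cut at about 13% in these data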;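 also: higher means less bacterial growth since AddAB block lets phage replicate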
RecBCD counter: AddAB counter-screen: growth loss of RecBCD+ E. coli infected with mutant T4 phage; shares compounds with AddAB inh; E. coli V66 + mutant T4 phage, OD growth; inhibition, % at 11.9 µM; 880 compounds, 73% hits;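 active = mean inhibition above the mean of solvent-only control wells plus 3 SD, cut at about 4% in these data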;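 also: optical density read after an 18 h incubation at 37 °C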
Bact viability: counter-screen: bacterial growth inhibition. 880 compounds, 35% hits. inhibition, % at 11.9 µM. bacterial viability, absorbance (AddAB counterscreen). shares compounds with AddAB inh; in the data active = inhibition above about 25%
Hits are given with their value; n = inactive; u = inconclusive; x = not tested or not shown.

SMILES | phage Ecoli inh | E coli growth-1 | Tat export inh | AI-2 QS modul | E coli growth-2 | AddAB inh | JMH597 growth rt | BB721 const-QS lum | BB721 growth | JMH597 AI-2 mod | others
O=C(CN1C(=O)c2ccccc2C1=O)Nc1ccc(-c2nc3ccccc3o2)cc1 | n | n | n | -92 | n | n | n | 87 | n | 93
CCOc1ccc(C=CC2=CC(C)(C)NC(=S)N2)cc1 | x | n | x | x | x | x | x | x | x | x
Cc1nn(Cc2ccc(Cl)cc2)c(C)c1NC(=O)c1c(-c2ccccc2)noc1C | n | n | n | -80.3 | n | n | n | 92.5 | n | 94.0
N#Cc1c(Nc2ccccc2)c(C=NNCCO)c[nH]c1=O | x | n | x | x | x | x | x | x | x | x
CC(C)=CC(=O)Nc1ccc(OCc2ccccc2)cc1 | n | n | n | -82.6 | n | n | n | 93.7 | n | 95.7
CC=C1COC(C(=O)NCCCN2CCCC2=O)(C(F)(F)F)C=C1C=C(C)C (configuration not stated) | x | n | x | x | x | x | x | x | x | x
O=C(c1cc2cc(Cl)ccc2[nH]1)N1CCN(C(=O)c2ccco2)CC1 | n | n | n | -94 | n | n | n | 97 | n | 98
O=C(Cc1ccccc1F)Nc1ccc(SC(F)F)cc1 | n | n | n | -83.4 | n | n | n | 93.8 | n | 93.9
O=C1COc2ccc(C(=O)COC(=O)Cc3c(F)cccc3Cl)cc2N1 | n | n | n | x | x | x | x | x | x | x
O=C(NCc1ccco1)C1CCN(S(=O)(=O)c2ccccc2C(F)(F)F)CC1 | n | n | n | x | n | n | x | x | x | x
O=C1C(Nc2ccccc2)=C/C(=N/S(=O)(=O)c2cccs2)c2ccccc21 | x | x | n | n | n | 17 | x | x | x | x | AddAB conf=n;RecBCD counter=4.7;Bact viability=n
Cc1ccc(C2CC(c3ccc(Cl)cc3)=NNC2=O)cc1 (configuration not stated) | n | n | n | n | n | n | x | x | x | x
CCC(C)CN1C(=O)NC(c2ccccc2)C(C(C)=O)=C1C (configuration not stated) | x | n | x | x | x | x | x | x | x | x
CC(C)(C)c1ccc(OCC(O)CN2CCc3ccccc3C2)cc1 (configuration not stated) | n | n | x | -82.3 | n | n | n | 81.1 | n | 88.1
CN(C)S(=O)(=O)c1ccc(C(=O)OCC(=O)c2ccc3c(c2)NC(=O)CO3)cc1 | n | n | n | -95 | n | n | n | u | n | 85
O=C1COc2ccc(C(=O)COC(=O)Cc3ccccc3F)cc2N1 | n | n | n | -83 | n | n | n | 88 | n | 91
COc1ccc(CCc2nc(-c3ccc(-n4cccc4)cc3)no2)cc1 | n | n | n | n | n | n | x | x | x | x
O=C(COC(=O)c1ccco1)Nc1nc2ccccc2s1 | n | n | n | u | n | n | n | 93.7 | n | 95.4
COc1cccc(/C=N/n2c(C3CCCCC3)n[nH]c2=S)c1OC | n | x | n | n | n | n | x | x | x | x
Oc1ccc(N=Nc2ccccc2-c2nn[nH]n2)c(O)c1 | n | n | n | n | 15 | 14 | x | x | x | x | AddAB conf=n;RecBCD counter=6.7;Bact viability=n
C=C(C)C1CC=C(C)C(=NNC(=O)C2CC2c2ccccc2)C1 (configuration not stated) | x | n | x | x | x | x | x | x | x | x
O=C(Nc1ccc(Nc2ccccc2)cc1)c1ccc(Cl)cc1 | n | n | n | n | n | n | x | x | x | x
Cc1ccc(C(c2cc(Cl)c3cccnc3c2O)N2CCN(C)CC2)cc1 (configuration not stated) | x | x | n | -169.4 | 20.4 | 19.3 | x | x | x | x | AddAB conf=n;RecBCD counter=9.4;Bact viability=n
CCCCCCCCC(=O)NN=Cc1cccc(Br)c1 | x | n | x | x | x | x | x | x | x | x
CN1CCN(C(c2ccccn2)c2cc(Cl)c3cccnc3c2O)CC1 (configuration not stated) | n | n | n | n | n | n | x | x | x | x
SMILES | phage Ecoli inh | E coli growth-1 | Tat export inh | AI-2 QS modul | E coli growth-2 | AddAB inh | JMH597 growth rt | BB721 const-QS lum | BB721 growth | JMH597 AI-2 mod | others
Cc1cc2cc(CNS(=O)(=O)N(C)C)ccc2[nH]1 | n | n | n | n | 26.1 | 34.4 | x | x | x | x | AddAB conf=n;RecBCD counter=n;Bact viability=n
CCOC(=O)N/N=C(/C)c1ccc([N+](=O)[O-])o1 | n | x | n | -87.6 | 29.5 | 31.8 | x | x | x | x | AddAB conf=100.8;RecBCD counter=12.5;Bact viability=39.3
CCc1ccc(C2CC(c3ccc(Cl)cc3)=NNC2=O)cc1 (configuration not stated) | n | n | n | -82 | n | n | n | 88 | n | 87
COc1cccc2sc(Nc3nnc(-c4ccc(F)cc4)o3)nc12 | n | n | n | n | n | n | x | x | x | x
O=C(CN1C(=O)NC2(CCc3ccccc32)C1=O)Nc1ccc(N2CCOCC2)cc1 (configuration not stated) | n | n | n | -89.0 | n | n | n | 88.1 | n | 93.1
O=C(NN=Cc1cccnc1)c1cccc(NC(=O)c2ccc(Cl)cc2)c1 | x | n | x | x | x | x | x | x | x | x
Cc1[nH]nc(SCC(=O)Nc2ccc(C#N)cc2)c1[N+](=O)[O-] | n | x | n | n | n | n | x | x | x | x
CC(CS)C(=O)N1CCCC1C(=O)O (configuration not stated) | x | n | x | x | x | x | x | x | x | x
CCOc1ccc(C=NNC(=S)NC2CC3CC2C2C=CCC32)cc1 (configuration not stated) | x | n | x | x | x | x | x | x | x | x
Cc1ccc(S(=O)(=O)N2C(c3cccc(C)c3)CC=C(C(=O)O)C2c2ccc(F)cc2)cc1 (configuration not stated) | x | n | x | x | x | x | x | x | x | x
COc1ccc(-c2noc(CCc3ccccc3)n2)cc1 | n | x | n | u | n | n | n | 94 | n | 97
Cc1ccc(CNC(=O)Nc2ccccc2)cc1 | n | n | n | -91 | n | n | n | 97 | n | 97
CN(C)S(=O)(=O)c1ccc(NC(=O)CSc2ncnc3ccccc23)cc1 | n | n | n | -86.4 | n | n | n | 91.6 | n | 93.8
Cc1ccc(NC(=O)CCC(=O)N/N=C/c2ccc([N+](=O)[O-])o2)cc1C | n | x | n | u | n | n | x | x | x | x
COc1ccc(OCC(O)CN2CCc3ccccc3C2)cc1 (configuration not stated) | n | n | n | n | n | n | x | x | x | x
COc1ccc(NC(=O)COc2ccc(C)nc2[N+](=O)[O-])cc1S(N)(=O)=O | n | n | n | x | 12 | 15 | x | x | x | x | AddAB conf=46;RecBCD counter=7.8;Bact viability=29
